In the supplement of paper PMC4466236:
In all, about 33,000 sequences were measured (“E-score (dimensionless, -0.5 to 0.5)”: median about -0.058, highest 2% from about 0.35 on). This is one part of a sample in which the highest values are shown more often than they occur.

These sequences were tested on MvaT (assay: PBM 8-mer E-score (mean of HK and ME arrays) (E-score (dimensionless, -0.5 to 0.5)); higher = stronger relative binding preference).
Description: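 Protein binding microarray: GST-tagged full-length MvaT (P. aeruginosa PAO1) bound to two universal double-stranded 60-mer arrays (ME and HK), each with a constant 25-mer primer and a variable 35-mer region covering all 8-mers. The 8-mer E-score (rank-based, range -0.5 to 0.5, >0.45 = specific binding) is the mean of the two arrays.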
With ATCTAATC the “PBM 8-mer E-score” value was 0.167.
AGTGGGCA was tested, and the “PBM 8-mer E-score” value was 0.0126.
AACCCGTC was tested, and the “PBM 8-mer E-score” value was -0.0101.
In the case of GGACCAAA, the “PBM 8-mer E-score” value is reported as -0.139.
In the case of GCGCGTAC, the “PBM 8-mer E-score” value is reported as -0.156.
AAGTAATA was tested, and the “PBM 8-mer E-score” value was 0.379.
In the case of ATTATAAA, the “PBM 8-mer E-score” value is reported as 0.462.
For CATCTCCG, the “PBM 8-mer E-score” value was -0.186.
For AAAGCGTT, the “PBM 8-mer E-score” value was 0.0685.
In the case of ATAAAAGA, the “PBM 8-mer E-score” value is reported as 0.263.
For AATTTAAA, the “PBM 8-mer E-score” value was 0.443.
In the case of AATAAGTA, the “PBM 8-mer E-score” value is reported as 0.387.
With GCTATTAA the “PBM 8-mer E-score” value was 0.272.
For CGATAGTC, the “PBM 8-mer E-score” value was -0.0515.
With CTATATAA the “PBM 8-mer E-score” value was 0.421.
With GTTATTCA the “PBM 8-mer E-score” value was 0.236.
For ACATTTAG, the “PBM 8-mer E-score” value was 0.177.
AAACCATA was tested, and the “PBM 8-mer E-score” value was 0.251.
For AACATAGT, the “PBM 8-mer E-score” value was 0.25.
With AAGCAGGT the “PBM 8-mer E-score” value was 0.0586.
In the case of CTTAATTA, the “PBM 8-mer E-score” value is reported as 0.454.
With AGGTCCTG the “PBM 8-mer E-score” value was -0.144.
GCGCCACC was tested, and the “PBM 8-mer E-score” value was -0.15.
For AATGGTTC, the “PBM 8-mer E-score” value was -0.0396.
In the case of ATAAAAAA, the “PBM 8-mer E-score” value is reported as 0.387.
With TAGCTATA the “PBM 8-mer E-score” value was 0.241.
With ATAATAAG the “PBM 8-mer E-score” value was 0.43.
For AAAAATAC, the “PBM 8-mer E-score” value was 0.158.
In the case of AATAACTA, the “PBM 8-mer E-score” value is reported as 0.348.
AGCTATAT was tested, and the “PBM 8-mer E-score” value was 0.328.
For AACTATAC, the “PBM 8-mer E-score” value was 0.227.
In the case of AACTTATA, the “PBM 8-mer E-score” value is reported as 0.415.
In the case of ATAGTCAA, the “PBM 8-mer E-score” value is reported as 0.165.
In the case of CAGGATGG, the “PBM 8-mer E-score” value is reported as -0.189.
For AACTCTTA, the “PBM 8-mer E-score” value was 0.21.
CTGCAGCC was tested, and the “PBM 8-mer E-score” value was -0.148.
With GCATCAGC the “PBM 8-mer E-score” value was -0.135.
With TAGAGACA the “PBM 8-mer E-score” value was 0.123.
For ACTGAAAG, the “PBM 8-mer E-score” value was -0.0474.
With ACAAGTTA the “PBM 8-mer E-score” value was 0.338.
For CCTACCAG, the “PBM 8-mer E-score” value was -0.279.
For GAAGGAGA, the “PBM 8-mer E-score” value was -0.255.
AAGATATG was tested, and the “PBM 8-mer E-score” value was 0.136.
AACGCCAG was tested, and the “PBM 8-mer E-score” value was -0.15.
AATTAAAT was tested, and the “PBM 8-mer E-score” value was 0.452.
ATTTATTC was tested, and the “PBM 8-mer E-score” value was 0.295.
With AAAGTTTC the “PBM 8-mer E-score” value was 0.296.
ATTAATCC was tested, and the “PBM 8-mer E-score” value was 0.332.
CACAGACG was tested, and the “PBM 8-mer E-score” value was -0.11.
With CAATATCG the “PBM 8-mer E-score” value was 0.18.
In the case of ATATAGTC, the “PBM 8-mer E-score” value is reported as 0.361.
For AACAGTGT, the “PBM 8-mer E-score” value was 0.123.
With CCCGGGGA the “PBM 8-mer E-score” value was -0.299.
For ATCTAGCA, the “PBM 8-mer E-score” value was 0.152.
With GAATATGA the “PBM 8-mer E-score” value was 0.19.
TCATTAAA was tested, and the “PBM 8-mer E-score” value was 0.228.
With AGTCACAT the “PBM 8-mer E-score” value was -0.0559.
With CGCACCCG the “PBM 8-mer E-score” value was -0.242.
With AAAGTTGT the “PBM 8-mer E-score” value was 0.264.
With AGACTAAC the “PBM 8-mer E-score” value was 0.00982.
CAGAAAGA was tested, and the “PBM 8-mer E-score” value was 0.0379.
In the case of AAATGTAA, the “PBM 8-mer E-score” value is reported as 0.373.
AGATATAT was tested, and the “PBM 8-mer E-score” value was 0.46.
CATATCAC was tested, and the “PBM 8-mer E-score” value was 0.15.
In the case of CATGTCAG, the “PBM 8-mer E-score” value is reported as -0.042.
In the case of ATTTATAC, the “PBM 8-mer E-score” value is reported as 0.383.
With GAATTAAA the “PBM 8-mer E-score” value was 0.385.
In the case of ATTTAACA, the “PBM 8-mer E-score” value is reported as 0.376.
ATACATCA was tested, and the “PBM 8-mer E-score” value was 0.192.
In the case of AATACTAC, the “PBM 8-mer E-score” value is reported as 0.271.
AGTATAGA was tested, and the “PBM 8-mer E-score” value was 0.0904.
In the case of AAATAATC, the “PBM 8-mer E-score” value is reported as 0.301.
CAGTGTCC was tested, and the “PBM 8-mer E-score” value was -0.176.
In the case of CACCCAGA, the “PBM 8-mer E-score” value is reported as -0.158.
In the case of ATATTAAC, the “PBM 8-mer E-score” value is reported as 0.434.
GGTAATAC was tested, and the “PBM 8-mer E-score” value was 0.249.
GAGAATTA was tested, and the “PBM 8-mer E-score” value was 0.23.
For GTAATTAA, the “PBM 8-mer E-score” value was 0.343.
AATATAGG was tested, and the “PBM 8-mer E-score” value was 0.288.
With CTACCTAC the “PBM 8-mer E-score” value was -0.00994.
For GCCGCTCA, the “PBM 8-mer E-score” value was -0.105.
GCTGCTAA was tested, and the “PBM 8-mer E-score” value was -0.101.
For CTATACAA, the “PBM 8-mer E-score” value was 0.202.
In the case of CAAATTTA, the “PBM 8-mer E-score” value is reported as 0.22.
ACTTATTG was tested, and the “PBM 8-mer E-score” value was 0.29.
CGCCCATC was tested, and the “PBM 8-mer E-score” value was -0.117.
With CAGGAGAG the “PBM 8-mer E-score” value was -0.196.
CAAGCCTG was tested, and the “PBM 8-mer E-score” value was -0.209.
In the case of AGGGAGAG, the “PBM 8-mer E-score” value is reported as -0.161.
CAGCTTAG was tested, and the “PBM 8-mer E-score” value was -0.203.
For GCAAAATA, the “PBM 8-mer E-score” value was 0.198.
For ATCATAAG, the “PBM 8-mer E-score” value was 0.161.
With GCAAATAA the “PBM 8-mer E-score” value was 0.325.
ATCAGTCG was tested, and the “PBM 8-mer E-score” value was -0.0941.
